Values joined by “and” are separate entries in the source; they are usually repeats but may differ in a detail not shown here. Equal values may be shown once. Records with an inconclusive call do not appear. Active and inactive are the calls of the source. Unless noted, the call rests on the fitted dose curve; in most records, active means well fitted curve in the direction sought with a large enough effect; inconclusive means small, poorly fitted or top-dose-only effect, or another doubt; inactive means no such curve, though single readings can be large; an effect the other way counts as inactive or inconclusive.
Experiments:
[1] = target: Luciferin 4-monooxygenase (Photinus pyralis) (UniProt P08659); test: Biochemical firefly luciferase enzyme assay for NPC (AID 624030);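 further: purified P. pyralis luciferase at 10 nM with luciferin and ATP substrate; 0% = DMSO and -100% = full luciferase inhibition by PTC124 control; nearly all actives have a fitted effect of over 70% in size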; details: purified P. pyralis luciferase, luminescence, 5 min; series mostly up to 58.6 µM
Summary of the method: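 Direct inhibition of firefly luciferase enzyme (10 nM final, 50 mM Tris Acetate) assessed by luminescence within 5 minutes. Percent activity scaled between DMSO and PTC124 positive control, with concentration-effect curves classified by fit quality and response.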

[2] = S16 Schwann cell PMP22 intronic element firefly luciferase assay (AID 624032); details: S16 rat Schwann cells, PMP22 element FLuc, 24 h; series mostly up to 57.5 µM; further: nearly all actives have a fitted effect of over 30% in size; further: potency means the concentration at half of the fitted maximal effect
Summary of the method: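 Luciferase reporter of PMP22 intronic-element expression in stably transfected S16 rat Schwann cells, read by ONE-Glo luminescence after 24 h compound exposure at 37 C. Activity scaled between DMSO (0%) and positive-control PTC124; concentration-effect curves quality-classified.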

[3] = qHTS assay for small molecule activators of the nuclear factor-kappa B (NF-kB) signaling pathway (AID 651749; active means well fitted activation curve with a large enough effect in the signal ratio; the % refers to the signal ratio; further: % of control where 0% means no effect); details: NF-kB-bla ME-180 cells, beta-lactamase FRET ratio, 16 h; hits give high values
Summary of the method: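 Stably transfected ME-180 line; NF-kB response element upstream of beta-lactamase. Treatment: compound or DMSO, 16 hr. Detection: fluorescent FRET substrate.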

[4] = qHTS assay for environmental chemicals that activate the Aryl hydrocarbon Receptor (AhR) signaling pathway (AID 651777); details: 1A2-DRE human hepatoma cells, luciferase, 24 h; activation: hits give high values; further: % of control where 0% means no effect; nearly all actives have a fitted effect of over 15% in size
Summary of the method: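 Following a 24 hr incubation with test chemicals at 37 C and 5% CO2, 1A2-DRE human hepatoma cells received One-Glo reagent; after 30 min at room temperature, luciferase output reflected CYP1A2 induction via AhR.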

[5] = target: Peroxisome proliferator-activated receptor alpha (Homo sapiens) (UniProt Q07869); test: qHTS assay for small molecule agonists of the peroxisome proliferator-activated receptor alpha (PPARalpha) signaling pathway (AID 651778); details: PathHunter PPARalpha complementation, chemiluminescence, 6 h; hits give high values; further: % of control where 0% means no effect
Summary of the method: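 Chemiluminescence from complemented enzyme reported PPARalpha activation in cells after 6 hr of compound treatment at 37 C. The detection reagent was incubated for 60 min at room temperature, and compounds were scored as agonists.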

[6] = S16 Schwann cell PMP22 intronic element beta-lactamase assay (AID 624044; calls by dose curve;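 further: 0% = DMSO and -100% = potassium clavulanate positive control; nearly all actives have a fitted effect of over 15% in size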); details: S16 rat Schwann cells, PMP22 element beta-lactamase FRET, 24 h; ratio activity, negative = inhibition: at 38.3 µM (top of the series) unless noted
Summary of the method: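 Rat S16 Schwann cells with beta-Lac driven by a PMP22 intronic element, compound-treated 24 h at 37 °C. LiveBLAzer FRET B/G read: 460 nm normalized to potassium clavulanate vs DMSO; 535 nm FRET as viability; concentration-effect curves classified.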

[7] = S16 Schwann cell viability assay (CellTiter-Glo assay) (AID 624031); details: S16 rat Schwann cells viability, 24 h; series mostly up to 57.5 µM; further: nearly all actives have a fitted effect of over 70% in size; further: potency means the concentration at half of the fitted maximal effect
Summary of the method: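 This viability control uses native rat S16 Schwann cells grown in DMEM plus 10% FBS. After a 24 h compound treatment at 37 °C, CellTiter-Glo luminescence reports ATP content, scaled against DMSO-treated and cell-free wells.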

[8] = qHTS assay for small molecule agonists of the antioxidant response element (ARE) signaling pathway (AID 651741; active means well fitted activation curve with a large enough effect in the signal ratio; the % refers to the signal ratio; further: % of control where 0% means no effect); details: HepG2 ARE-bla reporter, beta-lactamase FRET ratio, 16 h; series mostly up to 96 µM
Summary of the method: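 Seeding 2,000 ARE-bla HepG2 cells per well preceded a 5 h incubation at 37 C/5% CO2 and a 16 h compound exposure at 37 C. Beta-lactamase reporter activity was then quantified by fluorescence after 2 h with LiveBLAzer B/G FRET substrate.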

[9] = qHTS assay for small molecule disruptors of the mitochondrial membrane potential - 1 hr assay (AID 651754; calls by dose curve; further: on the % scale 0 is the no-effect control and ±100 the full control effect; nearly all actives have a fitted effect of over 35% in size); details: series mostly up to 92.2 µM
Summary of the method: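 HepG2 cells, attached overnight at 37C, were exposed to compound or DMSO vehicle for 1 hr at 37C, 5% CO2, then stained with Mito-MPS dye for 30 min. Red aggregate versus green monomer fluorescence reports membrane potential.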

[10] = qHTS assay for small molecule disruptors of the mitochondrial membrane potential - 5 hr assay (AID 651755; calls by dose curve; further: on the % scale 0 is the no-effect control and ±100 the full control effect; nearly all actives have a fitted effect of over 40% in size); details: JC-1-type ratio dye; series mostly up to 92.2 µM
Summary of the method: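 HepG2, 2,000 cells/well, overnight attach; cpd or DMSO 5 hr, 37C/5% CO2; Mito-MPS 30 min 37C; fluor 490/535 + 540/590 nm.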

[11] = target: Tumor necrosis factor (Homo sapiens) (UniProt P01375); test: qHTS assay to identify small molecules that stimulate Tumor Necrosis Factor-alpha (TNF-alpha) secretion (AID 651757; active means well fitted curve in the direction sought with a large enough effect in the signal ratio; the % refers to the signal ratio; further: 0% is about no effect); details: Human cells, HTRF 665/615 ratio; series mostly up to 92.2 µM
Summary of the method: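 THP-1 cells were exposed to compounds for 17 hrs at 37 C, after which secreted TNF-alpha was measured by homogeneous HTRF (TR-FRET) using cryptate- and XL665-labeled anti-TNF-alpha antibodies, read after 3 hr at room temperature.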

[12] = target: Nuclear receptor ROR-gamma (Homo sapiens) (UniProt P51449); test: qHTS assay for small molecule antagonists of the retinoid-related orphan receptor gamma (ROR-gamma) signaling pathway (AID 651802); details: ROR-gamma antagonist cell reporter assay; series mostly up to 92.2 µM; further: on the % scale 0 is the no-effect control and ±100 the full control effect; nearly all actives have a fitted effect of over 60% in size
Summary of the method: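 CHO cells carrying TET-inducible ROR-gamma and an ROR response element–luciferase reporter were exposed to compound, then induced with doxycycline. After 16hr at 37C, luminescence was read; lower signal indicates antagonism.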

[13] = qHTS assay to identify small molecules that stimulate interleukin-8 (IL-8) secretion (AID 651758; active means well fitted activation curve with a large enough effect in the signal ratio; the % refers to the signal ratio; further: 0% is about no effect); details: HTRF ratio (665/615); series mostly up to 92.2 µM
Summary of the method: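 Secreted IL-8 measured by TR-FRET sandwich (cryptate and XL665 antibodies) from THP-1 cells exposed to compound overnight (16 hrs, 37 C).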

Chain of Luciferin 4-monooxygenase (Photinus pyralis) (P08659 whole entry, looked up): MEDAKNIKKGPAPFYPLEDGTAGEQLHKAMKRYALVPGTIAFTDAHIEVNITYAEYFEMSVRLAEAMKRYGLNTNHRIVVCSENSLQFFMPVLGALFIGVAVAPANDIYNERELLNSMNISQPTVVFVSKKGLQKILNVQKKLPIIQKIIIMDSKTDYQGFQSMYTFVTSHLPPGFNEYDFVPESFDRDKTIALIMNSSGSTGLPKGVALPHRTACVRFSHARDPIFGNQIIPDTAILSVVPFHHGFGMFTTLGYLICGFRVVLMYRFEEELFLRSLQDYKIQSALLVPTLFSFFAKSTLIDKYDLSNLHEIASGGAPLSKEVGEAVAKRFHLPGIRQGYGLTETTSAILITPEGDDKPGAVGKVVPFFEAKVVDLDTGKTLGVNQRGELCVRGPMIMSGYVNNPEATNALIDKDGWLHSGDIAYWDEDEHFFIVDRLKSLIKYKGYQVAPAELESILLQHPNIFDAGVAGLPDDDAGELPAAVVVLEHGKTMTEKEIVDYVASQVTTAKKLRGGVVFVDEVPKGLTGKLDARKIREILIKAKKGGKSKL
Chain of Peroxisome proliferator-activated receptor alpha (Homo sapiens) (Q07869 whole entry, looked up): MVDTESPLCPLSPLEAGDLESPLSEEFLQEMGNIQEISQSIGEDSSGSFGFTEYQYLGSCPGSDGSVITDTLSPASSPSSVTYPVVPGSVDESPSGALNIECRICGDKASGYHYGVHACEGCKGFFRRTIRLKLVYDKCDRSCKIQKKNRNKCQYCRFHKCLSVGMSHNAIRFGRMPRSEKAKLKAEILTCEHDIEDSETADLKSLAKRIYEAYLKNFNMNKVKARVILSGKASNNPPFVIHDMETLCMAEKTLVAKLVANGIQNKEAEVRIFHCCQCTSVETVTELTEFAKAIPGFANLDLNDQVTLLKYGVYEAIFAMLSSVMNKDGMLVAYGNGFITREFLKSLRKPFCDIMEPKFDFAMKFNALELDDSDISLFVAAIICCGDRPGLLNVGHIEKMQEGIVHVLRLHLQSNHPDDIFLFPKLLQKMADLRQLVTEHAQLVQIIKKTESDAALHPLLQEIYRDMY
Chain of Tumor necrosis factor (Homo sapiens) (P01375 whole entry, looked up): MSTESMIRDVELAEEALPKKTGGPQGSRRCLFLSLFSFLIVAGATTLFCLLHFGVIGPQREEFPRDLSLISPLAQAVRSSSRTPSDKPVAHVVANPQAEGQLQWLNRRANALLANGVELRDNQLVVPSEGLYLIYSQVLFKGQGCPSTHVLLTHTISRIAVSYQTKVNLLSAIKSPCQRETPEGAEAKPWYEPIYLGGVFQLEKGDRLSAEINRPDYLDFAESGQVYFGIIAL
Chain of Nuclear receptor ROR-gamma (Homo sapiens) (P51449 whole entry, looked up): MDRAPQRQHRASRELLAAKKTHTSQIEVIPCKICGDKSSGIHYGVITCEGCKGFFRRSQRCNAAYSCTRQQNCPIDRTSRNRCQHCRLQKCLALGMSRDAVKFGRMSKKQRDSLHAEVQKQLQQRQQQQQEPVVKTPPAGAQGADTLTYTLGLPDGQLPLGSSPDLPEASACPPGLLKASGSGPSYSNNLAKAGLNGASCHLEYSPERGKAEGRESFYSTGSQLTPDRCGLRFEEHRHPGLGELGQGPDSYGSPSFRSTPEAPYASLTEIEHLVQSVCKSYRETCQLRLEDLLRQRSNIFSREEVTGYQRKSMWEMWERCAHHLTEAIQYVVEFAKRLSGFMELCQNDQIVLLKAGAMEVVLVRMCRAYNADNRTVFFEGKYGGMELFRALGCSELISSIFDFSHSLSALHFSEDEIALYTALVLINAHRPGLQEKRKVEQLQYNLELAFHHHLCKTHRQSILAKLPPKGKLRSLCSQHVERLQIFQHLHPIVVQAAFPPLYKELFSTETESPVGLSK

OC[C@H]1O[C@@](CO)(O[C@H]2O[C@H](CO)[C@@H](O)[C@H](O)[C@H]2O)[C@@H](O)[C@@H]1O
inactive: Potency [1] | Potency [2] | activation [3] -1.26% | activation [4] 1.69% | max response [5] 0.569%

CCN(CC)CCCC(C)Nc1cc(/C=C/c2ccccc2Cl)nc2cc(Cl)ccc12 (configuration not stated)
inactive: Potency [1] | ratio activity, negative = inhibition [6] -1.08%

CN(C)C=Nc1c(I)cc(I)c(CCC(=O)O)c1I
inactive: Potency [7] | Potency [2] | ratio activity, negative = inhibition [6] 2.26%

CCC(Cc1c(I)cc(I)c(O)c1I)C(=O)O (configuration not stated)
inactive: Potency [7] | Potency [2] | ratio activity, negative = inhibition [6] 3.55%

Cc1ncc(C[n+]2csc(CCOP(=O)(O)O)c2C)c(N)n1
inactive: Potency [1] | ratio activity, negative = inhibition [6] -8.96%

CC(=O)Oc1cccc(C(=O)O)c1OC(C)=O
inactive: Potency [1] | ratio activity, negative = inhibition [6] 10.8%

CN=C1C=CC(=C(c2ccc(N(C)C)cc2)c2ccc(N(C)C)cc2)C=C1
active: Potency [7] 10.2 µM | Potency [2] 14.4 µM

OCl
inactive: Potency [1] | Potency [2] | Potency [8] | activation [3] -0.921% | Potency [9] | Potency [10] | Potency [11] | activation [4] 0.267% | max response [5] -2.41% | Potency [12]

O=C(CCCN1CCC(C(=O)c2ccc(F)cc2)CC1)c1ccc(F)cc1
inactive: Potency [7] | Potency [2] | ratio activity, negative = inhibition [6] -12.9%

C[C@H](N)C(=O)N[C@@H](C)P(=O)(O)O
inactive: Potency [7] | Potency [2] | ratio activity, negative = inhibition [6] 4.18%

CCOC(=O)Cc1ccc(-c2ccccc2)cc1
inactive: Potency [7] | Potency [2]

O=C(OCc1ccccc1)c1cccnc1
inactive: Potency [7]

CC(C)O
inactive: Potency [1] | Potency [2] | activation [3] -0.863% | Potency [9] | Potency [10] | Potency [11] | Potency [13] | activation [4] 2.92% | max response [5] -0.168% | Potency [12]

OCCOCCOCCO
inactive: Potency [1] | Potency [2] | Potency [8] | activation [3] -1.02% and -0.204% | max response [5] 0.91% and -3.36%

O=C1CCC(=O)N1CO
inactive: Potency [7] | Potency [2]

O=C1c2ccccc2C(=O)C1c1ccc(Cl)cc1
inactive: Potency [7] | Potency [2] | ratio activity, negative = inhibition [6] -9.28%

[O]=[Bi][O][Bi]=[O]
inactive: Potency [7] | Potency [2] | ratio activity, negative = inhibition [6] 3.6%

CC(C)=CCC/C(C)=C/CC/C(C)=C/CC/C=C(\C)CC/C=C(\C)CCC=C(C)C
inactive: Potency [7] | Potency [2]

O=C(O)c1cc(N=Nc2ccc(O)c(C(=O)O)c2)ccc1O
inactive: Potency [7] | Potency [2]

O=C1c2ccccc2C(=O)c2c1ccc(O)c2O
inactive: Potency [2] | ratio activity, negative = inhibition [6] 0.767%
